A short description of assay [1]: qHTS assay to identify small molecule antagonists of the thyroid receptor (TR) signaling pathway - cell viability counter screen (AID 743064). Note: nearly all actives have a fitted effect of over 50% in size. Note: potency is the fitted concentration of half-maximal effect. Summed up: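 Rat GH3 pituitary tumor cells stably expressing two TR response elements driving luciferase were plated, rested 4 h, then dosed with library compounds and T3 (1 nM final). After 23.5 h at 37 °C, CellTiter-Fluor was added for 30 min and fluorescence recorded.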
Background: In qHTS, concentration-response curves come from the screen itself.

The nature of assay [2]: qHTS assay to identify small molecule antagonists of the thyroid receptor (TR) signaling pathway (AID 743065). For activity, negative = inhibition: series mostly up to about 70 µM. Note: nearly all actives have a fitted effect of over 55% in size. Note: potency is the fitted concentration of half-maximal effect. Summed up: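 GH3.TRE-Luc rat pituitary cells (two TREs driving luciferase) were dosed with compound, then stimulated with 1 nM T3 (final) for 23.5 h at 37 C. ONE-Glo luminescence was the read-out, with CellTiter-Fluor fluorescence as the cytotoxicity counter-screen.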

Assay [3] deals with Estrogen receptor (Homo sapiens) (UniProt P03372). The experiment in a line: qHTS assay to identify small molecule antagonists of the estrogen receptor alpha (ER-alpha) signaling pathway (AID 743069; active = well fitted curve in the direction sought with a large enough effect in the signal ratio in the repeat runs, not every such curve was filed as active; the % refers to the signal ratio). The procedure, abridged:
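Beta-lactamase FRET fluorescence is read after 2 hr at room temperature with LiveBLAzer B/G substrate. Before that, ER-alpha-bla HEK293 cells sit 4 hr after plating, then receive compound plus 17beta-estradiol and incubate 18 hr at 37C.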

Assay [4] is described as follows: qHTS assay to identify small molecule antagonists of the estrogen receptor alpha (ER-alpha) signaling pathway - cell viability counter screen (AID 743074; calls by dose curve;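 note: HEK293 cells carrying ER-alpha-UAS-bla reporter stimulated with 17beta-estradiol; nearly all actives have a fitted effect of over 45% in size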).
In assay [5] the target is Estrogen receptor (Homo sapiens) (UniProt P03372). Nature of the assay: qHTS assay to identify small molecule agonists of the estrogen receptor alpha (ER-alpha) signaling pathway (AID 743075; calls by dose curve;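 note: HEK293 GripTite cells with ER-alpha and UAS-driven beta-lactamase reporter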).
The target is the same in assay [6]. Nature of the assay: qHTS assay to identify small molecule agonists of the estrogen receptor alpha (ER-alpha) signaling pathway using the BG1 cell line (AID 743079). Note: nearly all actives have a fitted effect of over 20% in size. Note: potency is the fitted concentration of half-maximal effect.
The nature of assay [7]: qHTS assay to identify small molecule antagonists of the estrogen receptor alpha (ER-alpha) signaling pathway using the BG1 cell line (AID 743080; calls by dose curve;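 note: BG1 cells stimulated with 17beta-estradiol alongside compound; nearly all actives have a fitted effect of over 25% in size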; note: potency is the fitted concentration of half-maximal effect). Summed up:
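BG1-Luc-4E2 cells (endogenous full-length ER-alpha, stable 4×ERE-luciferase) were starved 5 days in phenol-red-free medium with 10% charcoal-stripped FBS, plated 24 h, then given compound plus 17beta-estradiol for 21.5 h at 37 C; ONE-Glo luminescence read after 30 min.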

Assay [8] in a line: qHTS assay to identify small molecule antagonists of the estrogen receptor alpha (ER-alpha) signaling pathway using the BG1 cell line - cell viability counter screen (AID 743081).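 Note: compound given together with 17beta-estradiol as the ER stimulus; nearly all actives have a fitted effect of over 45% in size.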 Note: potency is the fitted concentration of half-maximal effect.
Assay [9] deals with Aromatase (Homo sapiens) (UniProt P11511). The experiment in a line: qHTS assay to identify aromatase inhibitors (AID 743083). For activity, negative = inhibition: series mostly up to about 70 µM. Note: nearly all actives have a fitted effect of over 55% in size. Note: potency is the fitted concentration of half-maximal effect.
For assay [10], the system named is thyroid hormone receptor (rat, GH3 cells). The experiment in a line: qHTS assay to identify small molecule agonists of the thyroid receptor (TR) signaling pathway (AID 743066; calls by dose curve).

Results on 29 molecules are retold here after PubChem BioAssay (Tox21).

The structures appear in SMILES notation. Records with an inconclusive call do not appear. A number with no mark means an inactive call. Activity calls are given as the source filed them. Unless noted, calls come from the whole dose curve; as a rule, active = well fitted curve in the direction sought with a large enough effect in the repeat runs; inconclusive = weak or mixed curves; inactive = no such curve, though single readings can be large; an effect the other way counts as inactive or inconclusive.
% is set by controls: 0 for no effect and ±100 for the full control effect.

Chain of Estrogen receptor (Homo sapiens) (P03372 whole entry, looked up): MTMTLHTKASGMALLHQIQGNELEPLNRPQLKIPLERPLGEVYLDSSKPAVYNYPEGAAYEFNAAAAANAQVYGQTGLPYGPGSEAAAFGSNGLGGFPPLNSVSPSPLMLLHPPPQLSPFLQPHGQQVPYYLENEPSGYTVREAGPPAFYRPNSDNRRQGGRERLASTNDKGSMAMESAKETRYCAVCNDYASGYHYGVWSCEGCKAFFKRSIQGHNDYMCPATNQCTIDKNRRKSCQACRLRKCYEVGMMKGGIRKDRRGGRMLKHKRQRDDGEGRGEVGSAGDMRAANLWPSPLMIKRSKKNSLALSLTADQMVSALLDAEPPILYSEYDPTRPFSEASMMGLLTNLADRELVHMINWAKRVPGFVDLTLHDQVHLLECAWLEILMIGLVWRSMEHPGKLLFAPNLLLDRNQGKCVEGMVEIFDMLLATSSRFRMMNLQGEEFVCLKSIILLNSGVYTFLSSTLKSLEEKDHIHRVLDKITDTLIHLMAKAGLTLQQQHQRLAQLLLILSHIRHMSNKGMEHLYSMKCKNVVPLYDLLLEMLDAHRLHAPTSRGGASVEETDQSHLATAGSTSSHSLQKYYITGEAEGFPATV
Chain of Aromatase (Homo sapiens) (P11511 whole entry, looked up): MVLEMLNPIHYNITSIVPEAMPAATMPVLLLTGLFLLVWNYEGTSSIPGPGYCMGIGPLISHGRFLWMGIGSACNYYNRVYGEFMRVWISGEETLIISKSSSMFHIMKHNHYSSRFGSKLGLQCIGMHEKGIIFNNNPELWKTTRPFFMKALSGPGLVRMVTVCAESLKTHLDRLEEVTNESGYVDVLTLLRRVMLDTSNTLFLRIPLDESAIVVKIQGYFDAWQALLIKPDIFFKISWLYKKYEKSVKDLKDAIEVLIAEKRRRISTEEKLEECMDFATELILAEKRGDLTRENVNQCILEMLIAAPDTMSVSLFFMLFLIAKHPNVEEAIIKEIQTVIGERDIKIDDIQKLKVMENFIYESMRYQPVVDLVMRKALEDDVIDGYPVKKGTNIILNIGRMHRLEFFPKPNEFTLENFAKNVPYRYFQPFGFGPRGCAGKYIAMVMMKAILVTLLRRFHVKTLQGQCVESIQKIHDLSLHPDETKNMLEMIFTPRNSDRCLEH

For `O=[N+]([O-])C1(Br)COCOC1`, the Potency in [1] is 17.2 µM (active); in assay [2] it was 15.4 µM (active); in [7] it was 96.9 µM (active); in assay [9], 30.6 µM (active). For the same molecule, the Potency result in assay [3], in assay [4], in assay [5], in [6] and in assay [8] was “inactive” each time.

`CO[C@@H]1[C@@H](OC)[C@H](C)[C@@](O)(CC(=O)O)O[C@H]1[C@H](C)[C@H]1O[C@@]2(CC[C@@](C)([C@H]3CC[C@@](C)([C@@H]4O[C@@H]([C@H]5O[C@](C)(O)[C@H](C)C[C@@H]5C)C[C@@H]4OC4C[C@H](OC)[C@@H](OC)[C@H](C)O4)O3)O2)C[C@H](O)[C@H]1C` (stereo partly specified): the Potency in [1] is 0.422 µM (active); in [2] it was 0.335 µM (active); in [8] it was 2.98 µM (active). Besides, the Potency result in assay [5] and in assay [9] was “inactive” in each case.

For `Cc1c(C2(c3cc(Br)c(O)c(Br)c3C)OS(=O)(=O)c3ccccc32)cc(Br)c(O)c1Br`, the Potency in assay [1] is 42 µM (active); in assay [2], 21 µM (active); in [8], 11.8 µM (active); in assay [9], 16.7 µM (active). Also, in [10], the Potency entry was “inactive”.

As for `CC(C)OC(=O)c1ccccc1C(=O)OC(C)C`, the Potency result in assay [1], in [5], in assay [6], in [7], in assay [8] and in assay [9] was “inactive” each time.

In the case of `CCCCCCCCCCCCCC(=O)OCC(O)CO` (stereo unspecified), the Potency result in [1], in [10], in [4], in assay [8] and in assay [9] was “inactive” throughout.

Take `O=C(Oc1ccccc1)c1ccc2ccccc2c1O`: the Potency entry in assay [1], in assay [10], in [3], in assay [4], in assay [5] and in assay [8] was “inactive” throughout. Also, in assay [9], the Potency entry was “inactive”.

As for `CC(C)C(O)C(C)(C)CO` (stereo unspecified), the Potency entry in [2], in assay [10], in assay [3], in assay [4], in assay [5] and in [6] was “inactive” in each case. Also, the Potency result in [7], in assay [8] and in assay [9] was “inactive” each time.

Consider `CCOC(=O)c1ccc(NC(=O)CN2CCCCC2)cc1`, for which the Potency result in [1], in [10], in assay [3], in assay [4], in [5] and in assay [8] was “inactive” throughout. Also, the Potency entry in assay [9] is “inactive”.

Turning to `CC(C)(C(=O)c1cccnc1)c1cccnc1`, the Potency entry in [1], in assay [4], in assay [5], in assay [6], in assay [7] and in assay [8] was “inactive” each time. Moreover, in assay [9], the Potency result is “inactive”.

For `CCOC(=O)c1c(N)sc2c1CCN(Cc1ccccc1)C2`, the Potency entry in assay [1], in [10], in [3], in assay [4], in assay [5] and in assay [9] was “inactive” throughout.

For `CC(CCc1ccc(O)cc1)NCCc1ccc(O)c(O)c1` (stereo unspecified), the Potency entry in assay [1], in assay [2], in assay [4], in assay [5], in assay [6] and in assay [7] was “inactive” throughout. The Potency entry in assay [8] is “inactive”.

In the case of `COc1cc(NC(C)CCCN)c2ncccc2c1` (stereo unspecified), the Potency in [1] is 11.4 µM (active); in assay [8], 10.1 µM (active). Moreover, the Potency entry in [10], in [3], in assay [4], in assay [5] and in [9] was “inactive” in each case.

As to `CC(O)Cn1cnc2c1c(=O)n(C)c(=O)n2C` (stereo unspecified), the Potency result in assay [1], in [2], in [10], in assay [8] and in assay [9] was “inactive” in each case.

In the case of `O=S(=O)(Cl)c1c(Cl)cccc1Cl`, the Potency result in [1], in assay [3], in assay [4], in assay [5], in [6] and in [7] was “inactive” in each case. Further, the Potency entry in [8] and in [9] was “inactive” in each case.

In the case of `CCC(Cl)CC(Cl)C(Cl)C(Cl)C(Cl)C(C)Cl` (stereo unspecified), the Potency entry in [1], in assay [2], in [8] and in assay [9] was “inactive” throughout. The activity, negative = inhibition in [3] was 21.9% [at 15 µM]. Moreover, the activity, negative = cytotoxicity in [4] is -22.7% [at 15 µM]. In addition, the activation in assay [5] was 3.15% [at 14.9 µM]. Further, the Potency in assay [6] was 0.594 µM (active).

Take `COC(=O)C1=C(C)NC(C)=C(C(=O)OC(C)(C)CN(C)CCC(c2ccccc2)c2ccccc2)C1c1cccc([N+](=O)[O-])c1` (stereo unspecified): the Potency in assay [1] is 8.41 µM (active); in assay [2], 6.68 µM (active); in assay [7] it was 26.6 µM (active); in assay [9], 18.8 µM (active). The Potency entry in assay [5] and in assay [8] was “inactive” each time.

With `CCCOC(=O)c1c(Cl)c(Cl)c(Cl)c(Cl)c1C(=O)OCCC`, the Potency entry in [1], in [10], in assay [4] and in [8] was “inactive” throughout.

With `CC/C=C\C/C=C\C/C=C\CCCCCCCC(=O)OCC`, the Potency entry in assay [1], in assay [10], in [4] and in assay [8] was “inactive” in each case.

For the molecule `CCCCCCCCCCCCCOS(=O)(=O)O`, the Potency result in [1], in assay [10], in assay [4], in assay [8] and in assay [9] was “inactive” in each case.

For `COc1ccc(-c2cc(=S)ss2)cc1`, the Potency entry in assay [1], in assay [10], in assay [4], in assay [5], in assay [8] and in [9] was “inactive” throughout.

For `O[C@@H](CNC[C@H](O)[C@H]1CCc2cc(F)ccc2O1)[C@@H]1CCc2cc(F)ccc2O1`, the Potency is 10.6 µM (active) in assay [1], 9.44 µM (active) in assay [2] and 33.5 µM (active) in assay [9]. For the same molecule, the Potency result in assay [4], in assay [5], in [6] and in assay [7] was “inactive” each time.

`CCOC(=O)C(C)O` (stereo unspecified): the Potency entry in assay [1], in assay [3], in [4], in assay [5], in [6] and in [7] was “inactive” each time. Besides, the Potency entry in assay [9] was “inactive”.

For `CC(=O)c1ccc[nH]1`, the Potency result in assay [2], in assay [10], in assay [3], in [4], in assay [5] and in [6] was “inactive” each time. In addition, the Potency result in assay [7], in assay [8] and in assay [9] was “inactive” each time.

As to `CC1=CC[C@@H]2C[C@H]1C2(C)C`, the Potency result in assay [2], in [6], in assay [7], in [8] and in [9] was “inactive” each time. The activation in [10] is 0.116% [at 18 µM]; in assay [5] it was -0.944% [at 14.9 µM]. Besides, the activity, negative = inhibition in [3] is 12.8% [at 15 µM]. Also, in [4], the activity, negative = cytotoxicity is -16.5% [at 15 µM].

As for `COc1ccc(-n2nc(C(F)F)cc2-c2ccc(S(C)=O)cc2)cc1` (stereo unspecified), the Potency result in assay [1], in [10], in [4], in [5], in assay [6] and in assay [8] was “inactive” throughout. For the same molecule, the Potency entry in [9] was “inactive”.

In the case of `CC(CO)(CO)C(=O)O`, the Potency result in assay [1], in assay [3], in assay [4], in [5], in [6] and in [7] was “inactive” in each case. Moreover, the Potency entry in assay [8] and in assay [9] was “inactive” in each case.

On to `CC12CC3CC(C)(C1)CC(N)(C3)C2`, for which the Potency in assay [1] and in assay [2] was 29.8 µM (active) each time. Also, the Potency entry in assay [3], in assay [5], in assay [6], in [7], in [8] and in assay [9] was “inactive” each time.

With `CCN(CC)CCOC(=O)C(c1ccccc1)c1ccccc1`, the Potency entry in [10], in [8] and in assay [9] was “inactive” throughout.

Take `O=C1[C@@H]2[C@H]3CC[C@H](C3)[C@@H]2C(=O)N1CCCCN1CCN(c2ncccn2)CC1`: the Potency result in assay [3], in [4], in assay [5], in assay [6], in assay [7] and in assay [8] was “inactive” in each case. Besides, the Potency entry in [9] is “inactive”.
